Reference: PMC7862700, “An all-to-all approach to the identification of sequence-specific readers for epigenetic DNA modifications on cytosine”

Tests used:
Assay in all cases: DAPPL (digital affinity profiling via proximity ligation, sequencing); 10 mM Tris-HCl pH 7.5, 50 mM NaCl, 1 mM DTT, 4% glycerol, room temperature, 30 min; GST-TFs on glutathione beads, 16-mer random dsDNA library, 0.1% formaldehyde crosslink after washing; high values mean tight binding
[1] = target: T1, FEV (Homo sapiens, UniProt Q99581 1-238); conditions: protein: recombinant; tags: N-terminal GST; dsDNA, one strand shown
T1 sequence: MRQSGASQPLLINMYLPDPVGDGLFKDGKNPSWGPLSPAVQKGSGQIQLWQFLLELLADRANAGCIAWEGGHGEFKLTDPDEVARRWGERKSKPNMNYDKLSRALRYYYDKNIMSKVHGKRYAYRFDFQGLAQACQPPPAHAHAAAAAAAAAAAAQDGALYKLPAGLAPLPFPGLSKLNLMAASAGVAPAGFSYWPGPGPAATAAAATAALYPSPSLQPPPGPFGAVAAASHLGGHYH
In short: (§1)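 Each value of binding signal is a hexamer's read frequency for a factor divided by the same hexamer's frequency in the tag-only sample. Barcoded, bead-captured GST fusions of human transcription factors made in yeast were pooled with that sample and incubated with 200 nmole of a random double-stranded 16-mer DNA library in Tris/NaCl/DTT/glycerol buffer at room temperature for 30 min. Washing, 0.1% formaldehyde crosslinking, proximity ligation, PCR and Illumina NextSeq500 sequencing followed.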

[2] = target: ETV5 (Homo sapiens, UniProt P41161 1-510); conditions: protein: recombinant; tags: N-terminal GST; dsDNA, one strand shown
In short: as §1

[3] = target: HSF1 (Homo sapiens, UniProt Q00613 1-529); conditions: protein: recombinant; tags: N-terminal GST; chain copies: 3; dsDNA, one strand shown
In short: as §1

[4] = target: T2, SPIC (Homo sapiens, UniProt Q8N5J4 1-248); conditions: protein: recombinant; tags: N-terminal GST; dsDNA, one strand shown
T2 sequence: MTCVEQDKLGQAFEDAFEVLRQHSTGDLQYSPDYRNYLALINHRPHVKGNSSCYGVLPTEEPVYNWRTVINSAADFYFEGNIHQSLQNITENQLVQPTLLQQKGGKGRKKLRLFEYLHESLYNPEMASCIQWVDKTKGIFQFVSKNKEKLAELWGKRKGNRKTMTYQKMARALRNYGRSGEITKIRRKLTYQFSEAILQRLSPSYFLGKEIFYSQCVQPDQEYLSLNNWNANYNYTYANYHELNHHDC
In short: as §1

[5] = target: ELF4 (Homo sapiens, UniProt Q99607 1-663); conditions: protein: recombinant; tags: N-terminal GST; dsDNA, one strand shown
In short: as §1

[6] = target: T3, ELK4 (Homo sapiens, UniProt P28324-2 1-405); conditions: protein: recombinant; tags: N-terminal GST; dsDNA, one strand shown
T3 sequence: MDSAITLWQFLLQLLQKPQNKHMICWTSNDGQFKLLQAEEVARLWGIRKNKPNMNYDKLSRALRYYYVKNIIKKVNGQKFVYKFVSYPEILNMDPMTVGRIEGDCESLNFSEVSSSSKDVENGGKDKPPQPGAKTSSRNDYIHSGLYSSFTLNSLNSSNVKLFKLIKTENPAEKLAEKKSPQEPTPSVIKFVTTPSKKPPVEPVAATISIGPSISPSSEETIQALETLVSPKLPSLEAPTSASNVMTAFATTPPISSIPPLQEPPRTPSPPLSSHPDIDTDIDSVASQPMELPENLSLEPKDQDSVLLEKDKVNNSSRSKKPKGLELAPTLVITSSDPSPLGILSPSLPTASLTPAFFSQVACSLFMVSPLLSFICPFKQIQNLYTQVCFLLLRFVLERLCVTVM
In short: as §1

[7] = target: T4, ETV2 (Homo sapiens, UniProt O00321 1-342); conditions: protein: recombinant; tags: N-terminal GST; dsDNA, one strand shown
T4 sequence: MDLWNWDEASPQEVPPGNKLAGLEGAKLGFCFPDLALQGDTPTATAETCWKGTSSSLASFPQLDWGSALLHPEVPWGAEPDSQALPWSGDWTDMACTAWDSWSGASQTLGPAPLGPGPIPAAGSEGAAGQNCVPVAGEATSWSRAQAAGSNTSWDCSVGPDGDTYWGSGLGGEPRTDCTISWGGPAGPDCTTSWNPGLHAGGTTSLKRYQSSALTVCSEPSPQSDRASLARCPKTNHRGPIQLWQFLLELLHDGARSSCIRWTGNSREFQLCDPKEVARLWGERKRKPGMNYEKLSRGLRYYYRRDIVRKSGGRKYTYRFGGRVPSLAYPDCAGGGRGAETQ
In short: as §1

[8] = target: T5, ELF3 (Homo sapiens, UniProt P78545 1-371); conditions: protein: recombinant; tags: N-terminal GST; dsDNA, one strand shown
T5 sequence: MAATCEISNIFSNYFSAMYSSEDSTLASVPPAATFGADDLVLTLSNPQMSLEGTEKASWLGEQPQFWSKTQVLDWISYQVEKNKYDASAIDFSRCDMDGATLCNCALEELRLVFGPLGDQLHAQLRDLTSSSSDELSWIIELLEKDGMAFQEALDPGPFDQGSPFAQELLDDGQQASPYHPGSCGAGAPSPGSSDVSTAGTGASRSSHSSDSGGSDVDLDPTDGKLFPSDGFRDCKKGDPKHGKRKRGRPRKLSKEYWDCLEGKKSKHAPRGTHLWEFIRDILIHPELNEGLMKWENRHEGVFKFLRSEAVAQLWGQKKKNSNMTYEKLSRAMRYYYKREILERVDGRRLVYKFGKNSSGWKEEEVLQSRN
In short: as §1

[9] = target: CRX (Homo sapiens, UniProt O43186 1-299); conditions: protein: recombinant; tags: N-terminal GST; dsDNA, one strand shown
In short: as §1

[10] = target: ETV1 (Homo sapiens, UniProt P50549 1-477); conditions: protein: recombinant; tags: N-terminal GST; dsDNA, one strand shown
In short: as §1

[11] = target: T6, ERF (Homo sapiens, UniProt P50548 1-548); conditions: protein: recombinant; tags: N-terminal GST; dsDNA, one strand shown
T6 sequence: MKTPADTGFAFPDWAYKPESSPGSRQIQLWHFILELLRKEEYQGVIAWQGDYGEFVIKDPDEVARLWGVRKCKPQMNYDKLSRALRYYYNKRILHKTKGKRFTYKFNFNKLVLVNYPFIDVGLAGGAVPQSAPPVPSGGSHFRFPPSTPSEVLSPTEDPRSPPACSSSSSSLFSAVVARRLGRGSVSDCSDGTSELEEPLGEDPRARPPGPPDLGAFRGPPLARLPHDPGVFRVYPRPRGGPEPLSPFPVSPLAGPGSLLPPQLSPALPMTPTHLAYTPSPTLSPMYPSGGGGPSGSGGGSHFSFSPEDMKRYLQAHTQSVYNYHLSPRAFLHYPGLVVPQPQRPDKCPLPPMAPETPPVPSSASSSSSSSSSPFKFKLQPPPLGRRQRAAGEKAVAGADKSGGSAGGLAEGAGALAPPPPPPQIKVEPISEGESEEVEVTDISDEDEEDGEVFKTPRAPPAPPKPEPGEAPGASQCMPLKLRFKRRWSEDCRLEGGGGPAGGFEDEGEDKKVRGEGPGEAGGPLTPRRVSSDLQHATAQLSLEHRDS
In short: as §1

[12] = target: T7, ETV3L (Homo sapiens, UniProt Q6ZN32 1-361); conditions: protein: recombinant; tags: N-terminal GST; dsDNA, one strand shown
T7 sequence: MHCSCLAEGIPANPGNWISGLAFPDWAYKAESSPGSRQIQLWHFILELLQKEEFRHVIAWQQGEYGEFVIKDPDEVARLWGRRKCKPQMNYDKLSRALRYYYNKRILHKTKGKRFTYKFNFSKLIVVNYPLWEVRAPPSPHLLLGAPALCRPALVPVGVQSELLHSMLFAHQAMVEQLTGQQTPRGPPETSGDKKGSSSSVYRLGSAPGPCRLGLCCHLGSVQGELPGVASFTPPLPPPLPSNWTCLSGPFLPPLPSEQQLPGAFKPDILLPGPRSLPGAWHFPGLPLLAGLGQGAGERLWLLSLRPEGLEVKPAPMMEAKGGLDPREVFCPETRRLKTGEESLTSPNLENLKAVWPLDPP
In short: as §1

[13] = target: T8, ETS2 (Homo sapiens, UniProt P15036 1-469); conditions: protein: recombinant; tags: N-terminal GST; dsDNA, one strand shown
T8 sequence: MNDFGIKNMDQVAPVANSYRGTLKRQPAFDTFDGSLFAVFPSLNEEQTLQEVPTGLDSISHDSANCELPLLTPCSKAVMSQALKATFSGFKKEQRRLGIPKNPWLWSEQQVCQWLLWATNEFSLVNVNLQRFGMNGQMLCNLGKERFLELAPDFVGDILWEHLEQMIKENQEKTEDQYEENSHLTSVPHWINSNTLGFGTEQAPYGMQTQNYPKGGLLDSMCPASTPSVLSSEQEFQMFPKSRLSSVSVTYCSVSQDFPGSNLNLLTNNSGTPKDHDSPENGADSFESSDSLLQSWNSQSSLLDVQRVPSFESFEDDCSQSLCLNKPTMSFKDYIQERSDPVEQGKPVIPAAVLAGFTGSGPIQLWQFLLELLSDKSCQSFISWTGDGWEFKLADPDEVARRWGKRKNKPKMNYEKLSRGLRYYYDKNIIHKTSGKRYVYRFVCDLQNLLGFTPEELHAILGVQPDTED
In short: as §1

[14] = target: T9, SPDEF (Homo sapiens, UniProt O95238 1-335); conditions: protein: recombinant; tags: N-terminal GST; dsDNA, one strand shown
T9 sequence: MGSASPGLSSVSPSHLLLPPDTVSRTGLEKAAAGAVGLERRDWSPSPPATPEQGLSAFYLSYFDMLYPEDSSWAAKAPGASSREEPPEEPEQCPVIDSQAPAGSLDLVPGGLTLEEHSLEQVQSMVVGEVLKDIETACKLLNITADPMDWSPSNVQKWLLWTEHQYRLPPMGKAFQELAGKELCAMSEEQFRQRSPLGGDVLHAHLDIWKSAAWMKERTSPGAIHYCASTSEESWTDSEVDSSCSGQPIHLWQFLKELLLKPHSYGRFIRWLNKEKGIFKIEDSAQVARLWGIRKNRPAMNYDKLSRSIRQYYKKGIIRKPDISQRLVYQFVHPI
In short: as §1

[15] = target: T10, ETV7 (Homo sapiens, UniProt Q9Y603 1-341); conditions: protein: recombinant; tags: N-terminal GST; dsDNA, one strand shown
T10 sequence: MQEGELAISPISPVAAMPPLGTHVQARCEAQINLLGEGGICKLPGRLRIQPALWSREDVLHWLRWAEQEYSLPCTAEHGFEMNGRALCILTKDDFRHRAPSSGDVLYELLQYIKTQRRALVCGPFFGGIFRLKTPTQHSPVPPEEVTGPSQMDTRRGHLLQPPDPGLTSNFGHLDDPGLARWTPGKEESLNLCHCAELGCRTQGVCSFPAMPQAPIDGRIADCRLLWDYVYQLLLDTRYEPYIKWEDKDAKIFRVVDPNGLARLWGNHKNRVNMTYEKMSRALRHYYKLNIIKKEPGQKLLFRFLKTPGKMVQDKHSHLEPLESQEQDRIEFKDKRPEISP
In short: as §1

[16] = target: T11, ELF5 (Homo sapiens, UniProt Q9UKW6-2 1-255); conditions: protein: recombinant; tags: N-terminal GST; dsDNA, one strand shown
T11 sequence: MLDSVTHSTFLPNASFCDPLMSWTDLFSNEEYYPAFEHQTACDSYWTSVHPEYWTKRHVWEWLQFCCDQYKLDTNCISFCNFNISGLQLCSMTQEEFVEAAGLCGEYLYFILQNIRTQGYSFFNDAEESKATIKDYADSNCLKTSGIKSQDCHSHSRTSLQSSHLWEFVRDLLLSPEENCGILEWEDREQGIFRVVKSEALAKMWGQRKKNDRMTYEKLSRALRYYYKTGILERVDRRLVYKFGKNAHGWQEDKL
In short: as §1

[17] = target: T12, ETV3 (Homo sapiens, UniProt P41162-2 1-143); conditions: protein: recombinant; tags: N-terminal GST; dsDNA, one strand shown
T12 sequence: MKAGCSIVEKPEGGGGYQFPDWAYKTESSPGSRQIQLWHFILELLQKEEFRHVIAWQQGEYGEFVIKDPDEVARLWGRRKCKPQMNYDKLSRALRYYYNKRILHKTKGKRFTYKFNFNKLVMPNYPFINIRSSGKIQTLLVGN
In short: as §1

[18] = target: ETV6 (Homo sapiens, UniProt P41212 1-452); conditions: protein: recombinant; tags: N-terminal GST; dsDNA, one strand shown
In short: as §1

ETV6, sequence (P41212 whole entry): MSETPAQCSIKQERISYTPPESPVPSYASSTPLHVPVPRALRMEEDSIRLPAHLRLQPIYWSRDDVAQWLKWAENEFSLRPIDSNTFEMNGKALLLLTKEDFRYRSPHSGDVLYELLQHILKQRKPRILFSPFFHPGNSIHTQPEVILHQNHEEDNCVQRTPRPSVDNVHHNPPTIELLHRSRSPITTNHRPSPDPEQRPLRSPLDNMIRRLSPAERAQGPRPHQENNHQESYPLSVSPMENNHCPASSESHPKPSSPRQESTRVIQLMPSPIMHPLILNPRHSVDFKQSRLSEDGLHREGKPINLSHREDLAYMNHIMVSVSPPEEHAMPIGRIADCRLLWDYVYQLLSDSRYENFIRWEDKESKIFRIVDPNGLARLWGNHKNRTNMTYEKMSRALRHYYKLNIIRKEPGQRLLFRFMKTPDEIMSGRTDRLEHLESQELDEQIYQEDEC
ELF4, sequence (Q99607 whole entry): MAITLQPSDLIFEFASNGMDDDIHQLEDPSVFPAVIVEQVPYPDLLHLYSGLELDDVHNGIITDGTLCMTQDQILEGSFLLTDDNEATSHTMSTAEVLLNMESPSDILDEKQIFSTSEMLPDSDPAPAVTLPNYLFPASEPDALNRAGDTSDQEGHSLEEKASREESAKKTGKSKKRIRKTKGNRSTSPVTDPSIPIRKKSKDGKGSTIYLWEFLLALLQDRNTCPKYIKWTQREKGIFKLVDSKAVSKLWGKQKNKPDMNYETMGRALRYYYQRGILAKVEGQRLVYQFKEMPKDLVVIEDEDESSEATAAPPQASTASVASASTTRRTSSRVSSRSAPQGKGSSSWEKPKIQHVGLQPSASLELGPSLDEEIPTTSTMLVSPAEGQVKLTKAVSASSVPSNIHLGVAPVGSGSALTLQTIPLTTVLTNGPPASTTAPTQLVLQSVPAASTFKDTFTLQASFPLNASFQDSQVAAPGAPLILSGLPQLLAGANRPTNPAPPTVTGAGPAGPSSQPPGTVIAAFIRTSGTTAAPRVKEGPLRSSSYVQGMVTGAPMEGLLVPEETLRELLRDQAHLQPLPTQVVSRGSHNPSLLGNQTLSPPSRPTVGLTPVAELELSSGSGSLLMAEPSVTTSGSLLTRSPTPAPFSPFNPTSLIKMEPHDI
ETV1, sequence (P50549 whole entry): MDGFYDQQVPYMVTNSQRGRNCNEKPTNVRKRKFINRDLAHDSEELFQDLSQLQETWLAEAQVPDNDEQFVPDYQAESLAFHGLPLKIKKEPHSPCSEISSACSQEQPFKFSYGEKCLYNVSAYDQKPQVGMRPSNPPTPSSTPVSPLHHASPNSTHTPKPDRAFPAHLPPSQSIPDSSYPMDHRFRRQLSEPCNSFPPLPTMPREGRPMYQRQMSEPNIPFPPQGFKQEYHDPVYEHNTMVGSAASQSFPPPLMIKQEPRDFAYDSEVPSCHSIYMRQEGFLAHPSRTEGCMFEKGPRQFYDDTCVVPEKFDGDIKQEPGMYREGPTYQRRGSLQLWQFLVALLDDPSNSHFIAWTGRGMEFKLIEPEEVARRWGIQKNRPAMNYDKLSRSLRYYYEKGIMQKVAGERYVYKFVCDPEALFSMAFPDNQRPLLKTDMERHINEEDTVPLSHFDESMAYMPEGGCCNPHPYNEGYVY
ETV5, sequence (P41161 whole entry): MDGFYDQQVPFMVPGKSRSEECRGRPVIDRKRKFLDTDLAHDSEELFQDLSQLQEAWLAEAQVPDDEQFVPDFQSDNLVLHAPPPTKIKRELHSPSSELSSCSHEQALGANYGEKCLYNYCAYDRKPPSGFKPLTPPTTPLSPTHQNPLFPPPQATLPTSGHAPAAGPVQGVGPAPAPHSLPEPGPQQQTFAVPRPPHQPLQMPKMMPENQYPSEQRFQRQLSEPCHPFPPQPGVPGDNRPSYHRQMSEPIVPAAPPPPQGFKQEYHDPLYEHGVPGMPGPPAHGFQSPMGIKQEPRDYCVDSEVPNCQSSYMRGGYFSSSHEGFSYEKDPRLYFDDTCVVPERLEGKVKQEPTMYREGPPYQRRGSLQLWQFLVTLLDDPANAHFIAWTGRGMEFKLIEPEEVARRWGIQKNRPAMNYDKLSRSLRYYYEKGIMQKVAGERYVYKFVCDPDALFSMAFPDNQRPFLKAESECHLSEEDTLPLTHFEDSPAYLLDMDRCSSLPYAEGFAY
CRX, sequence (O43186 whole entry): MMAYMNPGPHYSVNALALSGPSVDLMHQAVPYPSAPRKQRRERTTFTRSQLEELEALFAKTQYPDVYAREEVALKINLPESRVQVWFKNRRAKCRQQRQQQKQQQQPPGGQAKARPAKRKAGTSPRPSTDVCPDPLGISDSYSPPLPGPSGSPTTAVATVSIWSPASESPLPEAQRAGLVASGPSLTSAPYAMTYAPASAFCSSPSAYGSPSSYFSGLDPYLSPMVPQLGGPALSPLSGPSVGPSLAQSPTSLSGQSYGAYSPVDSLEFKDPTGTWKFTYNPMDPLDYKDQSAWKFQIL
HSF1, sequence (Q00613 whole entry): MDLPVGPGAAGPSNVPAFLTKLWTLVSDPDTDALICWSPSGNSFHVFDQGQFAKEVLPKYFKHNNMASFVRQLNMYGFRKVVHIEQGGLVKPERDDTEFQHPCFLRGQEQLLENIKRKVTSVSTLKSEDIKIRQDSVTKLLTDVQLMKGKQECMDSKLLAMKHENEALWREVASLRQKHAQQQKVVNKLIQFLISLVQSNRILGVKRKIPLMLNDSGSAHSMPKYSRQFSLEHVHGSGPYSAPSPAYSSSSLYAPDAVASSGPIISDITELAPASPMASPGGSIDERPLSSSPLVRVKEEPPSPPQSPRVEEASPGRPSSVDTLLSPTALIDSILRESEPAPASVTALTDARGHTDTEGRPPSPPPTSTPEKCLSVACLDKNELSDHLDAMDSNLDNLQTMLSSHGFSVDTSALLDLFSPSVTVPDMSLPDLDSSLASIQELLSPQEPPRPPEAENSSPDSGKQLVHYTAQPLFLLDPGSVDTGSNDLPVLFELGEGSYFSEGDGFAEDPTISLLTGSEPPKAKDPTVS

TAATGA
binding signal [1]: 1.12 fold enrichment (6-mer frequency, TF over GST control) | binding signal [2]: 1.12 fold enrichment (6-mer frequency, TF over GST control) | binding signal [3]: 1.37 fold enrichment (6-mer frequency, TF over GST control) | binding signal [4]: 1.11 fold enrichment (6-mer frequency, TF over GST control) | binding signal [5]: 1.17 fold enrichment (6-mer frequency, TF over GST control) | binding signal [6]: 1.12 fold enrichment (6-mer frequency, TF over GST control) | binding signal [7]: 1.13 fold enrichment (6-mer frequency, TF over GST control) | binding signal [8]: 1.12 fold enrichment (6-mer frequency, TF over GST control) | binding signal [9]: 1.7 fold enrichment (6-mer frequency, TF over GST control) | binding signal [10]: 1.19 fold enrichment (6-mer frequency, TF over GST control) | binding signal [11]: 1.26 fold enrichment (6-mer frequency, TF over GST control) | binding signal [12]: 1.24 fold enrichment (6-mer frequency, TF over GST control) | binding signal [13]: 1.2 fold enrichment (6-mer frequency, TF over GST control) | binding signal [14]: 1.11 fold enrichment (6-mer frequency, TF over GST control) | binding signal [15]: 1.18 fold enrichment (6-mer frequency, TF over GST control) | binding signal [16]: 1.12 fold enrichment (6-mer frequency, TF over GST control) | binding signal [17]: 1.1 fold enrichment (6-mer frequency, TF over GST control) | binding signal [18]: 1.21 fold enrichment (6-mer frequency, TF over GST control)
